Data taken from ChEMBL document CHEMBL1961873, “Compounds: GSK PKIS; Assays: Nanosyn kinase panel” (2012).
Where “and” joins values, the source holds several entries; their conditions need not be identical. Equal values may be shown once.

Key:
[1] = biological target: T1, Serine/threonine-protein kinase TBK1 (Homo sapiens) (UniProt Q9UHD2); conditions: at 1 µM;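 further: values are mean inhibition of TBK1, screened as part of the GSK published kinase inhibitor set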
T1 sequence (whole entry): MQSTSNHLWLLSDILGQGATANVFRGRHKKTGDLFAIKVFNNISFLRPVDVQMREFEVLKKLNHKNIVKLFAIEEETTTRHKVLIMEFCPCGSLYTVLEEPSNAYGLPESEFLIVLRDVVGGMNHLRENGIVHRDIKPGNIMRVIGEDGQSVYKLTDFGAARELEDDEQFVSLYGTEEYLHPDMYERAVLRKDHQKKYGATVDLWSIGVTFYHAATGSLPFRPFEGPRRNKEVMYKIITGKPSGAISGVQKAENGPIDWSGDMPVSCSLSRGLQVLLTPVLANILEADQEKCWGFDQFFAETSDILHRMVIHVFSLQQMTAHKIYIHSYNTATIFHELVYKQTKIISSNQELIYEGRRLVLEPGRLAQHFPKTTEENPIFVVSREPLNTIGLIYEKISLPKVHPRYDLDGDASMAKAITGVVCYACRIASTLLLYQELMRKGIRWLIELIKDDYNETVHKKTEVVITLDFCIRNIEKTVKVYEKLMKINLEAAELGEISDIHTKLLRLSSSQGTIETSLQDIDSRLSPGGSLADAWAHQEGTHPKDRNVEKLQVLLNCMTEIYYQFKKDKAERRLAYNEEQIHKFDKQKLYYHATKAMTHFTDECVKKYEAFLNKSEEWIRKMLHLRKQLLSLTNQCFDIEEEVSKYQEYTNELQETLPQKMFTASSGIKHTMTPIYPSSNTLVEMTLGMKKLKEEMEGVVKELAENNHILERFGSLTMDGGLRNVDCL

[2] = biological target: T2, Testis-specific serine/threonine-protein kinase 1 (Homo sapiens) (UniProt Q9BXA7); conditions: at 0.1 µM
T2 sequence (whole entry): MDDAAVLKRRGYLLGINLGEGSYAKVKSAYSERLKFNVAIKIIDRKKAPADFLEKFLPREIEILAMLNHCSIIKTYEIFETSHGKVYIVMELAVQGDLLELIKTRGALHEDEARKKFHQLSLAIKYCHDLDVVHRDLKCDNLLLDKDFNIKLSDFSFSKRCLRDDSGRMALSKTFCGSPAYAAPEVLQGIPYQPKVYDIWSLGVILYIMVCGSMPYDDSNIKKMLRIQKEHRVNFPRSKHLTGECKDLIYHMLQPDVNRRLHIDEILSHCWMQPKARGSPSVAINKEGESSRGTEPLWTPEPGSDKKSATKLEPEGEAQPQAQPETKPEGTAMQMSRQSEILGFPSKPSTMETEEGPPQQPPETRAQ

[3] = biological target: T2, Testis-specific serine/threonine-protein kinase 1 (Homo sapiens); conditions: at 1 µM
[4] = biological target: T3, Testis-specific serine/threonine-protein kinase 2 (Homo sapiens) (UniProt Q96PF2); conditions: at 0.1 µM
T3 sequence (whole entry): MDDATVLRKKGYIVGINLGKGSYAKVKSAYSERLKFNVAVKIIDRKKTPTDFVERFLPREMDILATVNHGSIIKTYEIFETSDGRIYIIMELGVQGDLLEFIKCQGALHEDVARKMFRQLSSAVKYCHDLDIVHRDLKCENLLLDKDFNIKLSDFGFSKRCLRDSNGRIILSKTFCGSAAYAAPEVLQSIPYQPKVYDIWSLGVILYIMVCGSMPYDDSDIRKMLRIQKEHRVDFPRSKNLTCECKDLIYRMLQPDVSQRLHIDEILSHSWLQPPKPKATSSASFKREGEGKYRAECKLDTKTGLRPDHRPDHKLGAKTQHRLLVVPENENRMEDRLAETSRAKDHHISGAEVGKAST

[5] = biological target: T3, Testis-specific serine/threonine-protein kinase 2 (Homo sapiens); conditions: at 1 µM
[6] = biological target: Casein kinase I isoform alpha (Homo sapiens) (UniProt P48729); conditions: at 0.1 µM
[7] = biological target: Casein kinase I isoform alpha (Homo sapiens) (UniProt P48729); conditions: at 1 µM
[8] = biological target: Casein kinase I isoform gamma-1 (Homo sapiens) (UniProt Q9HCP0); conditions: at 0.1 µM
[9] = biological target: Casein kinase I isoform gamma-1 (Homo sapiens) (UniProt Q9HCP0); conditions: at 1 µM
[10] = biological target: Casein kinase I isoform gamma-2 (Homo sapiens) (UniProt P78368); conditions: at 0.1 µM
[11] = biological target: Casein kinase I isoform gamma-2 (Homo sapiens) (UniProt P78368); conditions: at 1 µM
[12] = biological target: Casein kinase I isoform gamma-3 (Homo sapiens) (UniProt Q9Y6M4); conditions: at 0.1 µM
[13] = biological target: Casein kinase I isoform gamma-3 (Homo sapiens) (UniProt Q9Y6M4); conditions: at 1 µM
[14] = biological target: Cyclin-dependent kinase 1 (Homo sapiens) (UniProt P06493); conditions: at 0.1 µM
[15] = biological target: Cyclin-dependent kinase 1 (Homo sapiens) (UniProt P06493); conditions: at 1 µM
[16] = biological target: Cyclin-dependent kinase 2 (Homo sapiens) (UniProt P24941); conditions: at 0.1 µM
[17] = biological target: Cyclin-dependent kinase 2 (Homo sapiens) (UniProt P24941); conditions: at 1 µM
[18] = biological target: Cyclin-dependent kinase 2 (Homo sapiens) (UniProt P24941); conditions: at 0.1 µM; remark: listed apart in the source
[19] = biological target: Cyclin-dependent kinase 2 (Homo sapiens) (UniProt P24941); conditions: at 1 µM; remark: listed apart in the source
[20] = biological target: CDK3/Cyclin E (Homo sapiens) (UniProt P24864+Q00526); conditions: at 0.1 µM;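 further: reported percentages are mean inhibition values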
Chain of CDK3/Cyclin E (Homo sapiens) (P24864 whole entry, looked up): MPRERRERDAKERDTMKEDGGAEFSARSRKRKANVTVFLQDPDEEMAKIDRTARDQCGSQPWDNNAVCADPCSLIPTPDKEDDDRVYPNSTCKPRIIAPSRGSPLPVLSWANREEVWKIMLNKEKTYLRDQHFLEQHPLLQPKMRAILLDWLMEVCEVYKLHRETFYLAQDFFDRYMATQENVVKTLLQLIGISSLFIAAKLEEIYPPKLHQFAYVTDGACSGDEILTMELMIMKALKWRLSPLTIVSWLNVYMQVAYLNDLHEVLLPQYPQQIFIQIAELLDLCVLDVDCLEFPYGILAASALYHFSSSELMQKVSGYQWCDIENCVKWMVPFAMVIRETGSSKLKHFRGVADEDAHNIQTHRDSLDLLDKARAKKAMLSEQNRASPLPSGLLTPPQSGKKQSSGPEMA
Chain of CDK3/Cyclin E (Homo sapiens) (Q00526 whole entry, looked up): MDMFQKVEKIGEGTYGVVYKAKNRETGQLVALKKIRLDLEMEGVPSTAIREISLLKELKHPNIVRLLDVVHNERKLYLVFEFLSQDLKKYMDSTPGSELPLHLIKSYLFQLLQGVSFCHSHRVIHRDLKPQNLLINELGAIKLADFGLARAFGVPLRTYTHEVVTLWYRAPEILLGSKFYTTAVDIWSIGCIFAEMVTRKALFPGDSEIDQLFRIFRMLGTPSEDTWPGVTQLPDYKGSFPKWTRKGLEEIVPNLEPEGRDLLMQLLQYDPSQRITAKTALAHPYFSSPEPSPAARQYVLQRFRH

Chain of Casein kinase I isoform alpha (Homo sapiens) (P48729 2-337 limits assumed): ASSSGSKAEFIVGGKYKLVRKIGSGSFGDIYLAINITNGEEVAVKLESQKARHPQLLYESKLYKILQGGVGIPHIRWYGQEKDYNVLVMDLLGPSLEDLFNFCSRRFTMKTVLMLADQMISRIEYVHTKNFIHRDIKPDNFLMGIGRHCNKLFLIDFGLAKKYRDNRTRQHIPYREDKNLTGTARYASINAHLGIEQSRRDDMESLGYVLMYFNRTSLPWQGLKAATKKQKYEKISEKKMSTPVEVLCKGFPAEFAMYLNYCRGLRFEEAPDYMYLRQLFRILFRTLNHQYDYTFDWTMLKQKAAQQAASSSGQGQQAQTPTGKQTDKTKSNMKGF
Chain of Casein kinase I isoform gamma-3 (Homo sapiens) (Q9Y6M4 whole entry, looked up, canonical isoform): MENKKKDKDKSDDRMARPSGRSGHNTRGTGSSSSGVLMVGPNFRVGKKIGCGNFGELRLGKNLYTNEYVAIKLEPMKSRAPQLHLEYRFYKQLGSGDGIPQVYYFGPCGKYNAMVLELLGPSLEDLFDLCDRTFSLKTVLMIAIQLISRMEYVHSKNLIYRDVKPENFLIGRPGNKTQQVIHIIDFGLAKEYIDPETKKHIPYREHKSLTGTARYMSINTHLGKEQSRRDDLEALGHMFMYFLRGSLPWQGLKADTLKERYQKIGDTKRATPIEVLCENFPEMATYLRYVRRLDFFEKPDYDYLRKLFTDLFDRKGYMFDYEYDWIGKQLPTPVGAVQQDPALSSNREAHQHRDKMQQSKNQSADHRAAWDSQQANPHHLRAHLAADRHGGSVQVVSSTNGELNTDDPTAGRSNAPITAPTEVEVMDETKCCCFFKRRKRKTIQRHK
Chain of Cyclin-dependent kinase 1 (Homo sapiens) (P06493 whole entry, looked up): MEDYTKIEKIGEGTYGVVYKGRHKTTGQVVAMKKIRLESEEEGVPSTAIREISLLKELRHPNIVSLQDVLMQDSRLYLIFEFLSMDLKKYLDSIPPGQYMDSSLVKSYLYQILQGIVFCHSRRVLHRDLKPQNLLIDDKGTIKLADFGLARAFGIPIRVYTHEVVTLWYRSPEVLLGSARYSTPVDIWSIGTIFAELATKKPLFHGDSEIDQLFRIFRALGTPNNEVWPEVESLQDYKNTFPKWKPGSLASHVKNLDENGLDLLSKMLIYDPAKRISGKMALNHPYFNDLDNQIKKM
Chain of Casein kinase I isoform gamma-1 (Homo sapiens) (Q9HCP0 whole entry, looked up, canonical isoform): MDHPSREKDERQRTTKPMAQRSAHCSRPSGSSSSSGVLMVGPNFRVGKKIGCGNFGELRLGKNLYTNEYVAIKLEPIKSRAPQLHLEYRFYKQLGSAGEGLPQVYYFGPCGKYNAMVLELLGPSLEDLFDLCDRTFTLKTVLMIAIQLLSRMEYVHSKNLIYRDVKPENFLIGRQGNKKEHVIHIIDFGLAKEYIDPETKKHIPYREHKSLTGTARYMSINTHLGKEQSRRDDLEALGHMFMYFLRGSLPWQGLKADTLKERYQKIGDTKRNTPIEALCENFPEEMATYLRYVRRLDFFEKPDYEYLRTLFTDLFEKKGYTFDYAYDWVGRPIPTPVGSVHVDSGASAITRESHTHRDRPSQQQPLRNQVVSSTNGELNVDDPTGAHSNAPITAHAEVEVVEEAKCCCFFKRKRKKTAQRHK
Chain of Casein kinase I isoform gamma-2 (Homo sapiens) (P78368 whole entry, looked up, canonical isoform): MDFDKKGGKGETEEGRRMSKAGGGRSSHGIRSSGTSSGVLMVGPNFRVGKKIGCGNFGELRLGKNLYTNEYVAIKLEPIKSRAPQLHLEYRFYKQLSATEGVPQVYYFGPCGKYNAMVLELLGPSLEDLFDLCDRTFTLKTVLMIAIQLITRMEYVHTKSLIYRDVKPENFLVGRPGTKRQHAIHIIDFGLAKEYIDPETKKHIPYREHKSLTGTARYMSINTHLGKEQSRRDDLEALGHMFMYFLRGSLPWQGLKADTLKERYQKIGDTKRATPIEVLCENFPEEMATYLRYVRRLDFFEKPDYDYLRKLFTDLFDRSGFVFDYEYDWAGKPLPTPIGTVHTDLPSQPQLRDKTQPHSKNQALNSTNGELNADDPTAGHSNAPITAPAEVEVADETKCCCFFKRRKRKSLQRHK

SMILES	inhibition [1]	inhibition [2]	inhibition [3]	inhibition [4]	inhibition [5]	inhibition [6]	inhibition [7]	inhibition [8]	inhibition [9]	inhibition [10]	inhibition [11]	inhibition [12]	inhibition [13]	inhibition [14]	inhibition [15] [%]	inhibition [16]	inhibition [17]	inhibition [18]	inhibition [19]	inhibition [20]
c1cnn2ncc(-c3ccnc(NCCCN4CCOCC4)n3)c2c1	1.95%	3.58%	2.58%	2.3%	1.85%	2.74%	16.4%	3.57%	4.83%	3.07%	5.14%	1.77%	4.33%	1.53%	13.9	1.1%	5.75%	5.32%	5.99%	0.96%
NS(=O)(=O)c1ccc(N/N=C2\C(=O)Nc3ccc(C(=O)NCc4ccncc4)cc32)cc1	44%	5.34%	20.7%	2.55%	2.67%	1.19%	2.77%	2.33%	4.19%	1.94%	4.22%	1.86%	5.91%	31.4%	71.3	84.9%	110%	78%	86.2%	53.2%
CC1=C(C(=O)Nc2ccc3[nH]ncc3c2)C(c2ccc(F)cc2)N=C(c2ccc(C(F)(F)F)nc2)N1 (stereo not given)	2.03%	1.72%	-0.03%	0.88%	-1.54%	0.89%	2.81%	3.19%	2.72%	0.59%	2.44%	0.89%	1.64%	-0.29%	0.48	2.22%	3.53%	2.03%	3.67%	0.12%
CS(=O)(=O)CCNCc1ccc(-c2ccc3ncnc(Nc4ccc(OCc5cccc(C(F)(F)F)c5)cc4)c3c2)o1	6.44%	5.83%	4.35%	2.31%	2.41%	5.05%	6.4%	3.46%	4.57%	3.14%	3.89%	3.14%	2.45%	1.34%	0.34	2.27%	1.87%	2.01%	3.44%	-1.58%
Fc1ccc(Nc2nccc(-c3c(-c4ccc(C(F)(F)F)cc4)nn4ncccc34)n2)cc1F	5.12%	2.94%	0.83%	0.43%	-1.83%	8.3%	5.37%	3.69%	4.68%	1.53%	4.13%	3.32%	3.74%	-0.65%	0.76	1.15%	-0.44%	3.94%	3.93%	0.39%
NS(=O)(=O)c1cccc(N/C=C2\C(=O)Nc3ccccc32)c1	14.4%	4.45%	4.78%	1.7%	1.39%	8.16%	21.6%	4.71%	10.6%	3.71%	12.7%	5.4%	14%	2.85%	7.45	4.87%	8.39%	5.07%	16%	4.56%
COc1cccc(Nc2nccc(-c3cnn4ncccc34)n2)c1	22.9%	2.07%	12.8%	0.21%	0.62%	14.9%	48%	2.61%	20.5%	4.45%	47.2%	3.61%	38.6%	63.9%	79.2	72.8%	105%	64.7%	78.6%	42.2%
CC1=C(C(=O)Nc2ccc3[nH]nc(C)c3c2)C(c2ccc(C(F)(F)F)cc2)CC(=O)N1 (stereo not given)	3.52%	1.88%	0.25%	1.4%	-4.29%	2.09%	3.07%	1.96%	3.62%	1.19%	3.14%	2.16%	2.2%	1.96%	6.87	2.54%	6.05%	2.66%	6.67%	0.4%
O=C(O[C@H]1CN[C@H](C#Cc2cc3ncnc(Nc4ccc5c(cnn5Cc5ccccc5)c4)c3s2)C1)N1CCOCC1	1.41%	0.75%	-0.13%	-0.69%	-1.3%	-2.11%	0.76%	-0.81%	0.82%	-0.61%	0.77%	-1.09%	1.79%	2.44%	4.08	0.92%	-1.09%	3.48%	2.34%	-0.1%
CNC(=O)c1sc(-n2cnc3cc(OC)c(OC)cc32)cc1OCc1ccccc1C(F)(F)F	4.39%	1.24%	1.63%	1.51%	1.01%	0.44%	2.65%	3.33%	3.86%	3.4%	3.65%	3.86%	4.26%	0.69%	2.03	0.22%	1.77%	2.17%	3.8%	0.35%
CN1CCN(Cc2ccc(-c3cc4ncnc(Nc5ccc(OCc6cccc(F)c6)c(Cl)c5)c4s3)o2)CC1	2.76% and 4.14%	2.79% and 6.19%	3.62% and 7.65%	0.34% and 4.58%	0.35% and 5.87%	3.03% and 3.11%	4.88% and 3.62%	2.79% and 5.01%	4.51% and 5.57%	2.31% and 3.69%	4.06% and 5.69%	2.07% and 2.73%	3.72% and 4.9%	1.26% and -0.15%	3.35	2.79% and 0.8%	5.88% and 5.34%	3.41% and 3.54%	4.99% and 6.73%	-1.62% and 3.97%
Fc1cccc(COc2ccc(Nc3ncncc3C#Cc3ccccc3)cc2Cl)c1	6.39%	3.55%	6.94%	2.49%	4.25%	5.09%	7.86%	4.27%	4.53%	3.09%	4.69%	4.31%	4.88%	0.35%	1.89	1.7%	5.5%	4.38%	4.99%	1.59%
CN1CCC(n2cnc(-c3ccc(F)cc3)c2-c2ccnc(NCCO)n2)CC1	7.57%	4.44%	6.56%	3.07%	4.33%	37%	73.4%	4.15%	8.74%	2.94%	5.84%	4.27%	10.2%	0.37%	1.31	1.69%	-0.92%	4.05%	4.55%	1.13%
